Test results from article PMC4336329 (PLoS ONE, 2015).
Out of some 310,000 compounds screened, about 14,000 (4.5%) showed an effect of 50% or more. The effect is printed as a negative number. The sample holds strong results, similar compounds and a random draw of the others, so the mix is not that of the screen.

These compounds were tested against human ether-à-go-go-related gene (hERG) potassium channel (human, UniProt Q12809) (assay: primary screen, population patch clamp on CHO cells stably expressing hERG; higher = less effect of the substance).
human ether-à-go-go-related gene (hERG) potassium channel, sequence (Q12809 whole entry, looked up): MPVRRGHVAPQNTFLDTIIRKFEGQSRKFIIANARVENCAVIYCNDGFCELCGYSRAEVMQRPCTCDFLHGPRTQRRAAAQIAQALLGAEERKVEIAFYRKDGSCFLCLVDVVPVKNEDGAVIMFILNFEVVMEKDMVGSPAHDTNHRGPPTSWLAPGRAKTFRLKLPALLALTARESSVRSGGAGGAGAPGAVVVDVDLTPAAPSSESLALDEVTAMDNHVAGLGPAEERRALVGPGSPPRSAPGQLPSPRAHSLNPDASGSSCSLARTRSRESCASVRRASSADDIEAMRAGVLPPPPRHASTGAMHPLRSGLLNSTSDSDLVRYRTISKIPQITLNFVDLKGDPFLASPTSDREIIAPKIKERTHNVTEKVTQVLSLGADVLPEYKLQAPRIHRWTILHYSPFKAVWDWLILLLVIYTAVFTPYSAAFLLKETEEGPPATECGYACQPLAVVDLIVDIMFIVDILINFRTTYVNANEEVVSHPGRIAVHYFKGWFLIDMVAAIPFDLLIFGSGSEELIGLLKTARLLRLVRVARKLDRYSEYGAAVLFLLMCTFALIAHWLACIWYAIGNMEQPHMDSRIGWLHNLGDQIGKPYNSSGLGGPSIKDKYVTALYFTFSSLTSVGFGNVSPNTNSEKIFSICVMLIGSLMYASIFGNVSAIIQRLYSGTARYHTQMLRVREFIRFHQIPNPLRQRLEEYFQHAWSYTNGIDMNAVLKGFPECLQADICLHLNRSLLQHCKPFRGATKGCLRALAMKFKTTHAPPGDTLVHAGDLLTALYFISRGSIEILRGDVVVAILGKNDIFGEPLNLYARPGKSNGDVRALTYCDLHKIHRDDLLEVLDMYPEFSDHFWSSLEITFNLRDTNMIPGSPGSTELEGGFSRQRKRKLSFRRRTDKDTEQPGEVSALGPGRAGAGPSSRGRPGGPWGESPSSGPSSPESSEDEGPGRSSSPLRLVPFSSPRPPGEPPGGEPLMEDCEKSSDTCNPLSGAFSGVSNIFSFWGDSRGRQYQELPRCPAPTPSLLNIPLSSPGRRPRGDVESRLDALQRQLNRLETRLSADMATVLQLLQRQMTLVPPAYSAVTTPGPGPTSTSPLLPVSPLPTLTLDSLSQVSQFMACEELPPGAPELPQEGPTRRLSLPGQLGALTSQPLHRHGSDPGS
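Note: peak tail current of the secondary pulse compared with the same well before compound.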

SMILES	hERG current change (%, negative = inhibition) at 10uM [%]
O=C(NC1CCCCC1)C(c1ccc2ncccc2c1)N(Cc1ccccc1)C(=O)c1cccs1 (stereo not shown)	-60.4
CN(CC(=O)NCc1ccccn1)S(=O)(=O)c1ccc(Cl)cc1	-12
O=C(COC(=O)c1ccccc1O)Nc1cc([N+](=O)[O-])ccc1Cl	-21.5
CCCOc1ccc(OCCOCCN2CCc3ccccc3C2)cc1	-64.7
O=C(CSc1nnc(-c2ccc(Cl)cc2)n1-c1ccc(Cl)cc1)N/N=C/c1ccco1	-41.7
COc1ccc(S(=O)(=O)N/N=C(/C)c2ccco2)cc1	-6.76
Cc1cccc(NS(=O)(=O)c2ccc3[nH]c(=O)[nH]c3c2)c1C	13.7
CC(=O)c1c(N2CCN(C(=O)c3ccco3)CC2)nc(=S)n(-c2ccccc2)c1C	-1.95
COc1cc(CN(C)CCc2ccccc2)ccc1OCc1ccccc1	-72
O=C(N/N=C1\C(=O)c2cccc3cccc1c23)c1ccc(O)cc1	8.35
COc1ccc(S(=O)(=O)NCC(c2cccnc2)N2CCN(c3ccccc3)CC2)cc1C (stereo not shown)	-79.2
CN1CCN(Cc2cc(=O)oc3cc4c(cc23)CCC4)CC1	-8.2
Cc1ccc(S(=O)(=O)NNC(=O)C2COc3ccccc3O2)cc1C (stereo not shown)	15.2
CCC(C)NC(=S)N1CCN(C(c2ccccc2)c2ccccc2)CC1 (stereo not shown)	-59.6
CSC1=N/C(=C\c2ccccc2C)C(=O)S1	23.9
CC(=O)c1cccc(NC(=O)N2CCC(C(=O)c3ccc(F)cc3)CC2)c1	-28.1
N#Cc1ccc(CN2CCN(C(=O)CC(NC(=O)c3ccccc3)c3ccccc3)CC2)cc1 (stereo not shown)	-81.2
CCN(CC)CCn1c(SCC(=O)Nc2ccc3c(c2)CCC3)nc2ccccc2c1=O	-83
COc1ccc(CCCNC(=O)C2CCC(=O)N(CCc3cccc(F)c3)C2)cc1 (stereo not shown)	-53.1
O=C(Cn1c(=O)c2cccn2c2ccccc21)NCCCN1CCCCC1	3.5
CCOc1ccc2[nH]c(=O)c(CN(CCCN3CCOCC3)Cc3nnnn3Cc3ccc(OC)cc3)cc2c1	-60.9
COc1ccc(C(=O)C2CCN(C(=O)c3ccc(OC)cc3)CC2)cc1	-77.1

SMILES	hERG current change (%, negative = inhibition) at 10uM [%]
Cc1cnc(CN2CCc3c([nH]c4ccccc34)C2CC(C)C)[nH]1 (stereo not shown)	-45.1
CCC(C)[C@H](NC(=O)N1CCn2c1nc1ccccc12)C(=O)NCCc1ccccc1 (stereo partly shown)	-2.42
COc1ccc(-c2nc(CN3CCC(C(=O)N4CCOCC4)CC3)c(C)o2)cc1OC	-6.54
Cc1ccccc1OCC(=O)N1CCC2(CC1)CC(=O)c1ccccc1O2	-57.5
Cc1ccc(C(=O)N/C(=C\c2ccc([N+](=O)[O-])cc2)C(=O)NCCc2ccccc2)cc1	-33.8
Cc1ccc(C)c(-n2c(=O)c(C#N)cc3c(=O)n4ccccc4nc32)c1	30.5
Cc1cccc(NC(=O)C2NC(=O)CC2c2ccccc2)c1C (stereo not shown)	1.2
Cc1nn(C)cc1CN1CCCC(C(=O)c2ccc(-c3ccccc3)c(F)c2)C1 (stereo not shown)	-15.3
Clc1ccc(-c2cn3nc4c(nc3n2)CCCC4)cc1	-15.3
CCc1nc(Nc2ccccc2)c2oc3ccccc3c2n1.Cl	-5.28
O=[N+]([O-])c1cc(C(F)(F)F)ccc1NC1CCN(Cc2ccccc2)CC1	-68
O=C(c1ccc(CN2CCOCC2)cc1)N1CCN(c2ccccc2F)CC1	-3.33
CCc1ccc(N(CC(=O)Nc2ccc(NC(C)=O)cc2)S(=O)(=O)c2ccccc2)cc1	10.5
CCCCn1nc(C(=O)Nc2c(C)n(C)n(-c3ccccc3)c2=O)c2ccccc2c1=O	-17.9
c1ccc(Nc2nc(N3CCCCC3)nc(N3CCCCC3)n2)cc1	-4.68
CC(C)c1ccc(CNc2ccc3c(c2)ncn3C)cc1	9.16
COc1ccc(C(CNS(=O)(=O)c2ccccc2)N2CCN(C)CC2)cc1 (stereo not shown)	-35.7
O=C(NCCCN1CCCC1=O)c1cccc(Oc2ccccc2)c1	10.5
CCOC(=O)N1CCN(C(=O)C2CCCN(S(=O)(=O)c3cc(C)ccc3OC)C2)CC1 (stereo not shown)	-5.57
COc1cc(-c2nnc3n(CCc4ccccc4)c(=O)c4ccccc4n23)cc(OC)c1OC	-19.7
CCN(CC)CC(O)CN1c2ccccc2Sc2ccccc21 (stereo not shown)	-25
COc1ccc(/C=N\NC(=O)c2ccccc2Br)cc1COc1c(F)c(F)cc(F)c1F	-0.654

SMILES	hERG current change (%, negative = inhibition) at 10uM [%]
CCn1c(C2CC(=O)N(c3ccc(C)c(C)c3)C2)nc2ccccc21 (stereo not shown)	-11.5
COc1ccc2sc3ccccc3c(=O)c2c1	-10.1
COc1ccc2c(c1)c(C(=O)N/N=C/c1ccc(O)c(O)c1)c(C)n2C	9.18
NC(=O)c1ccc(NC(=O)CN2CCN(C(=O)c3ccco3)CC2)cc1	-3.09
CN(C(=O)COC(=O)c1ccc(-c2ccc(O)cc2)cc1)C1CCS(=O)(=O)C1 (stereo not shown)	10.8
Cc1cccc(C)c1N(CC(=O)N(C)Cc1ccccc1)S(C)(=O)=O	3.99
COc1cc(C(O)CN)ccc1O.Cl (stereo not shown)	3.21
CCCNC(=O)C1(CC2CC(c3ccccc3)=NO2)CCN(C(=O)C2CCCC2)CC1 (stereo not shown)	-41.8
CN1CCC(OC(=O)c2ccc(Cl)cc2Cl)CC1.Cl	-55.9
O=C(Nc1c2c(nn1-c1ccccc1)CS(=O)(=O)C2)c1ccccc1C(F)(F)F	14.3
Cc1cccc(OCC(=O)N2CCN(C(=O)CCC3CCCC3)CC2)c1	-37.3
COc1ccc(S(=O)(=O)N2CCOCC2)cc1NC(=O)c1cccc2c(=O)c(C)c(-c3ccccc3)oc12	-32.9
O=C(NC1CCCCC1)N1CCCC(c2nc(-c3cccs3)no2)C1 (stereo not shown)	-10.5
NS(=O)(=O)c1ccc(CCNC(=O)CN2C(=O)c3ccccc3S2(=O)=O)cc1	1.3
CN1CCN(C(=O)C2CCCN(S(=O)(=O)c3ccc(F)cc3)C2)CC1 (stereo not shown)	19.9
Cc1cccc(N2CCN(c3ccc(C(N)=O)cc3[N+](=O)[O-])CC2)c1C	21.7
O=C(CC1C(=O)NCCN1Cc1cccc(Oc2ccccc2)c1)NCCc1cscn1 (stereo not shown)	8.01
Cc1ccc(C(=O)N2CCN(S(=O)(=O)c3ccc(C)cc3)CC2)cc1	-20.1
O=C1C=C(c2ccccc2)C(=O)N1Nc1ccccc1	-77.2
CCC(N=c1cc(-c2ccc(OC)cc2)oc2ccc(C)cc12)C(=O)O (stereo not shown)	-74.4
COC(=O)[C@H](Cc1ccccc1)NC(=O)N1CCN(Cc2ccccc2)CC1	-58.6
CC(=O)c1ccc(OCC(O)CN2CCN(CCN3C(=O)c4cccc5cccc(c45)C3=O)CC2)cc1.Cl (stereo not shown)	-34.1

SMILES	hERG current change (%, negative = inhibition) at 10uM [%]
Cc1ccc(C(=O)NCCCNC(=O)c2ccccn2)cc1	5.5
CC1(C)C(c2cccs2)=[N+]([O-])C2(CCCCC/C2=N\O)N1O (stereo not shown)	18.5
Cc1cc(=O)oc2cc(OCC(=O)N3CCN(C(C)c4ccccc4)CC3)c(Cl)cc12 (stereo not shown)	-35.1
COC(=O)C1CCN(C(=O)c2sc3nc(-c4ccc(F)cc4)cn3c2C)CC1	-59.5
CCC1CCCCN1Cc1ccc(OC)c(C)c1C (stereo not shown)	-31.2
CCn1c(=N)c(S(=O)(=O)c2ccc(F)cc2)cc2c(=O)n3ccccc3nc21	-10.5
Cc1sc(-c2ccncc2)nc1OC(=O)c1cc(Cl)cc(Cl)c1	10.2
COc1ccc(S(=O)(=O)N(C)CC(=O)NCCN2CCOCC2)cc1Cl	6.98
CC(C)Nc1nc(NC(C)(C)C)nc(Oc2ccc(=O)n(C)n2)n1	-15.3
CCCCN(CCCC)C(=O)CN(C)S(=O)(=O)c1ccc2c(c1)n(C)c(=O)c(=O)n2C	-37
CCOc1ccc2c(c1)sc1nc(C(=O)OC)cc(=O)n12	-12.9
OCCC1CN(CC2CC2)CCN1Cc1ccc(F)c(F)c1 (stereo not shown)	-25.5
CC(=O)NC1=C(Nc2ccc(N(C)C)cc2)C(=O)c2ccccc2C1=O	-9.79
CCC(CO)NCc1ccc2c(c1)n(C)c(=O)n2C.Cl (stereo not shown)	17.4
COc1ccc(NC(=O)c2sc(NC(=O)COc3ccccc3)nc2C)cc1	1.76
CCCCOC(=O)c1ccc(NC(=O)C(=O)NCCN(CC)CC)cc1	-73.2
CC(Sc1nncn1C)C(=O)Nc1ccc(S(N)(=O)=O)cc1 (stereo not shown)	15.7
CCOc1ccc(N2CC(C(=O)Nc3c(C)n(C)n(-c4ccccc4)c3=O)CC2=O)cc1 (stereo not shown)	22.6
O=C(Nc1ccccc1N1CCCC1)c1ccc2c(c1)OCO2	-3.23
CCCCN=C1SC(C(=O)Nc2sc3c(c2C(=O)OC)CCC3)C(N)=C1C(=O)N1CCOCC1 (stereo not shown)	-1.11
Cc1ccc(-n2c3c(c(O)c(-c4ccccc4)c2=O)C(=O)CC(C)(C)C3)cc1	-55.2
CCC(=O)Oc1ccc2c(C)cc(=O)oc2c1C	0.0333
